Test [1] is described as follows: ATG_DR4_LXR_CIS: Attagene CIS-FACTORIAL HepG2 Assay for human Liver X Receptor (LXR), DR4 submotif (AID 2282929). Conditions: HepG2 Attagene DR4 cis-reporter, mRNA transcription; actives raise or lower the signal. The gist of the method:
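Endogenous factor activity at a DR4 cis-element is read as reporter mRNA in transiently transfected HepG2 cells. Exposure lasts 24 h; transcripts are amplified, fluorescently labelled and sized by capillary electrophoresis, with DMSO as baseline.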

Test [2] can be described thus: ATG_AP_1_CIS: Attagene CIS-FACTORIAL HepG2 Assay for human Activator Protein 1 (AP-1) (AID 2282931). As to conditions: HepG2 Attagene cis-factorial AP-1 reporter mRNA; actives raise or lower the signal. A digest of the protocol: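 Fluorescence of labelled PCR fragments separated by capillary electrophoresis gives reporter mRNA levels. HepG2 with transfected cis-regulated reporter units, 24 h exposure; DMSO serves as baseline for bidirectional curve fits.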

Test [3] is described as follows: ATG_AP_2_CIS: Attagene CIS-FACTORIAL HepG2 Assay for human Activator Protein 2 (AP-2) (AID 2282932). As to conditions: HepG2 AP-2 cis-reporter, Attagene transcription factor profiling; actives raise or lower the signal. A digest of the protocol: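 Cells (HepG2) transfected with promoter-driven reporter constructs, treated 24 h. Total RNA reverse-transcribed, reporter cDNA PCR-amplified, FAM-labelled by primer extension, digested, resolved by capillary electrophoresis. Activity fitted both directions versus DMSO.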

A short description of test [4]: ATG_BRE_CIS: Attagene CIS-FACTORIAL HepG2 Assay for human Bone Morphogenetic Protein (BMP) Response Element (BRE) (AID 2282933). Conditions: HepG2 BMP response element reporter, Attagene transcription factor profiling; actives raise or lower the signal. A digest of the protocol: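 HepG2 cells transiently transfected with multiplexed cis-element reporter units were dosed with chemical for 24 h. Reporter mRNA was measured by RT-PCR with fluorescent labelling, HpaI digestion and capillary electrophoresis; bidirectional fitting relative to DMSO.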

Test [5] concerns the target Retinoic acid receptor alpha (Homo sapiens) (UniProt P10276). Description: ATG_DR5_RAR_CIS: Attagene CIS-FACTORIAL HepG2 Assay for human Retinoic Acid Receptor Alpha (RARE), DR5 submotif (AID 2282934). As to conditions: HepG2 Attagene cis-factorial RARE DR5 reporter, mRNA; actives raise or lower the signal. A digest of the protocol:
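Transfected HepG2 reporter cells are exposed to chemicals for 24 h. Then RNA is extracted and the DR5 element reporter transcript is measured by RT-PCR and capillary electrophoresis, with bidirectional curve fitting relative to DMSO.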

Test [6] has as its target Transcription factor E2F1 (Homo sapiens) (UniProt Q01094). Description: ATG_E2F_CIS: Attagene CIS-FACTORIAL HepG2 Assay for human E2F Transcription Factor 1 (AID 2282935). As to conditions: HepG2 Attagene cis-reporter, E2F reporter RNA transcripts; actives raise or lower the signal. The gist of the method: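 First, HepG2 cells were transfected with reporter transcription units. Next, they were dosed for 24 h. Then RNA was isolated, converted to cDNA, PCR-amplified, FAM-labeled, HpaI-digested and analyzed by capillary electrophoresis.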

Test [7] can be described thus: ATG_E_Box_CIS: Attagene CIS-FACTORIAL HepG2 Assay for human Enhancer Box (E-box) (AID 2282936). As to conditions: HepG2 E-box cis-reporter transcription, actives raise or lower the signal. A digest of the protocol: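 Endogenous transcription factor activity was sensed in human HepG2 liver cells through transfected cis-promoter reporter units. After 24 h of dosing, total RNA was reverse-transcribed and reporter cDNA resolved by capillary electrophoresis.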

Test [8] in a line: ATG_M_61_CIS: Attagene CIS-FACTORIAL HepG2 Assay for M61 Transcription Factor (Internal Marker) (AID 2282937). Conditions: HepG2 Attagene CIS-FACTORIAL M61 internal marker reporter; actives raise or lower the signal. The gist of the method: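 This endpoint serves as an internal background control within a multiplexed HepG2 cis-reporter panel. Cells are exposed for 24 h; reporter mRNA is amplified, fluorescently labelled and sized by capillary electrophoresis, with DMSO as negative control.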

Test [9] is described as follows: ATG_EGR_CIS: Attagene CIS-FACTORIAL HepG2 Assay for human Early Growth Response 1 (EGR1) (AID 2282938). As to conditions: HepG2 Attagene CIS-FACTORIAL EGR reporter mRNA; actives raise or lower the signal. A digest of the protocol: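 HepG2, transient MRTU transfection (cis promoters), 24 h compound. RNA → RT (oligo-dT) → PCR → 6-FAM labelling → HpaI cut → CE fluorescence. Bidirectional fit, DMSO baseline.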

The nature of test [10]: ATG_M_19_CIS: Attagene CIS-FACTORIAL HepG2 Assay for M19 Transcription Factor (Internal Marker) (AID 2282939). Conditions: HepG2 Attagene CIS-FACTORIAL M19 internal marker reporter; actives raise or lower the signal. The gist of the method:
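HepG2 cells transiently transfected with cis-regulated multiple reporter transcription units were dosed for 24 h; reporter mRNA was quantified by RT-PCR, 6-FAM primer-extension labelling, HpaI digestion and capillary electrophoresis, with bidirectional fitting against DMSO baseline.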

Test [11] can be described thus: ATG_ERE_CIS: Attagene CIS-FACTORIAL HepG2 Assay for Estrogen Response Element (ERE) (AID 2282940). Conditions: HepG2 ERE cis-reporter, Attagene RNA transcript; actives raise or lower the signal. The gist of the method: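 HepG2 cells transiently transfected with cis-promoter-driven multiplexed reporter transcription units report endogenous TF activity. After 24 h compound exposure, reporter mRNA is quantified by RT-PCR with capillary electrophoresis fluorescence; bidirectional fitting versus DMSO baseline.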

Test [12] in a line: ATG_Ets_CIS: Attagene CIS-FACTORIAL HepG2 Assay for human Erythroblast Transformation Specific (ETS) (AID 2282941). Conditions: HepG2 ETS cis-reporter transcription, actives raise or lower the signal. The gist of the method:
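Bidirectional fit versus DMSO of reporter mRNA signal, detected by RT-PCR and capillary electrophoresis in HepG2 cells transiently transfected with cis-element reporters and dosed 24 h.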

The target in test [13] is Hepatocyte nuclear factor 3-beta (Homo sapiens) (UniProt Q9Y261). Description: ATG_FoxA2_CIS: Attagene CIS-FACTORIAL HepG2 Assay for human Forkhead box A2 (FOXA2) (AID 2282942). As to conditions: HepG2 cis-reporter transcription factor activity, 24 h; actives raise or lower the signal. A digest of the protocol:
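Cells: HepG2, transient multiplex reporter transfection. Exposure 24 h. Detection: reporter-specific RT-PCR, fluorescent labelling, restriction digest, capillary electrophoresis. Analysis: bidirectional curve fit, DMSO as negative control.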

Test [14] in a line: ATG_FoxO_CIS: Attagene CIS-FACTORIAL HepG2 Assay for human Forkhead box O (FoxO) (AID 2282943). Conditions: HepG2 Attagene cis-reporter, FoxO element, mRNA; actives raise or lower the signal. A digest of the protocol:
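24 h chemical exposure, HepG2 with transient cis-MRTU transfection. RNA extraction, oligo(dT) RT, reporter-specific PCR, primer-extension labelling, HpaI digestion, CE fragment analysis; bidirectional fit, DMSO baseline.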

Test [15] in a line: ATG_GATA_CIS: Attagene CIS-FACTORIAL HepG2 Assay for human GATA Binding Protein (AID 2282944). As to conditions: HepG2 GATA cis-element reporter, Attagene multiplex mRNA; actives raise or lower the signal. A digest of the protocol:
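HepG2 cells transiently transfected with multiplexed cis-element reporter units reflecting endogenous transcription factor activity; reporter mRNA measured after 24 h dosing by RT-PCR, 6-FAM labeling, HpaI digestion and capillary electrophoresis. Bidirectional fitting versus DMSO baseline.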

Test [16] can be described thus: ATG_GLI_CIS: Attagene CIS-FACTORIAL HepG2 Assay for human Zinc Finger Protein GLI1 (AID 2282945). Conditions: HepG2, Attagene cis-factorial reporter mRNA, GLI element; actives raise or lower the signal. The gist of the method: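 HepG2 cells transiently transfected with cis-promoter multiplexed reporter units report endogenous transcription factor activity. After 24 h chemical exposure, reporter mRNA was quantified by RT-PCR, 6-FAM labelling, HpaI digestion and capillary electrophoresis, with bidirectional fitting against DMSO.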

Test [17] can be described thus: ATG_ISRE_CIS: Attagene CIS-FACTORIAL HepG2 Assay for human Interferon Regulatory Factor 1 (IRF1) binding to an Interferon-Stimulated Response Element (ISRE) (AID 2282948). Conditions: HepG2 ISRE cis-reporter (Attagene), mRNA transcription readout; actives raise or lower the signal. A digest of the protocol: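 Uses HepG2 liver cells transfected with cis-regulated reporters and measures mRNA 24 h post-dosing through RT-PCR, primer-extension labelling and capillary electrophoresis, with DMSO as negative control.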

Test [18] has as its target Aryl hydrocarbon receptor (Homo sapiens) (UniProt P35869). The test is described as follows: ATG_Ahr_CIS: Attagene CIS-FACTORIAL HepG2 Assay for human Aryl Hydrocarbon Receptor (Ahr) (AID 2282930). Conditions: HepG2 AhR cis-factorial reporter transcription; actives raise or lower the signal. A digest of the protocol: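 Following 24 h of chemical dosing, transfected HepG2 liver cells with cis-driven reporter units were lysed for RNA; reporter mRNA was quantified via RT-PCR and capillary electrophoresis, and responses fitted bidirectionally from DMSO.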

The nature of test [19]: ATG_GRE_CIS: Attagene CIS-FACTORIAL HepG2 Assay for human Glucocorticoid Response Elements (GRE) (AID 2282947). As to conditions: HepG2 GRE cis-reporter, Attagene multiplex mRNA; actives raise or lower the signal. A digest of the protocol:
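Cells (HepG2) bearing transfected cis-promoter reporter transcription units were treated with chemical for 24 hours. Reporter mRNA was measured via RT-PCR with capillary electrophoresis, and activity was fitted in both directions relative to DMSO.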

Test [20] concerns the target Bile acid receptor (Homo sapiens) (UniProt Q96RI1). The test is described as follows: ATG_IR1_CIS: Attagene CIS-FACTORIAL HepG2 Assay for human Nuclear Receptor Subfamily 1 Group H Member 4 (NR1H4), IR1 submotif (AID 2282946). Conditions: IR1 reporter transcription, actives raise or lower the signal. The gist of the method:
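Readout: reporter transcript levels by RT-PCR with fluorescent capillary electrophoresis, from HepG2 cells transiently transfected with multiplexed cis-regulated reporters and dosed 24 h. Gain- or loss-of-signal fitted versus DMSO negative control.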

The source made the active and inactive calls. How the source made its calls: active means hit-call score of the fitted dose curve at least 0.9, where 1 is the maximum; inactive means score below 0.9.

Chain of Hepatocyte nuclear factor 3-beta (Homo sapiens) (Q9Y261 whole entry, looked up): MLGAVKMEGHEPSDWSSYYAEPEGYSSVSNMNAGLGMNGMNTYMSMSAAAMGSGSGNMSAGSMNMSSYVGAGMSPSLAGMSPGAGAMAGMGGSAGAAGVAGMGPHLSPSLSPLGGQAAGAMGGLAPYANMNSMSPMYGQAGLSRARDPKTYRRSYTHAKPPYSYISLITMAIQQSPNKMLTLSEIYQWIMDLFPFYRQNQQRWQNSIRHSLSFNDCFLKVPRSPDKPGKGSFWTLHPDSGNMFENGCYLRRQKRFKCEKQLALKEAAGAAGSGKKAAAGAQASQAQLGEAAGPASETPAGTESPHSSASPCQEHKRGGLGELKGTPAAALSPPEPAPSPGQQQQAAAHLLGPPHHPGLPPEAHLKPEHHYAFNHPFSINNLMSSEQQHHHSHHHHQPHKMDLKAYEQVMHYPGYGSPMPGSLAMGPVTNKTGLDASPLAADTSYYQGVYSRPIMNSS
Chain of Transcription factor E2F1 (Homo sapiens) (Q01094 whole entry, looked up): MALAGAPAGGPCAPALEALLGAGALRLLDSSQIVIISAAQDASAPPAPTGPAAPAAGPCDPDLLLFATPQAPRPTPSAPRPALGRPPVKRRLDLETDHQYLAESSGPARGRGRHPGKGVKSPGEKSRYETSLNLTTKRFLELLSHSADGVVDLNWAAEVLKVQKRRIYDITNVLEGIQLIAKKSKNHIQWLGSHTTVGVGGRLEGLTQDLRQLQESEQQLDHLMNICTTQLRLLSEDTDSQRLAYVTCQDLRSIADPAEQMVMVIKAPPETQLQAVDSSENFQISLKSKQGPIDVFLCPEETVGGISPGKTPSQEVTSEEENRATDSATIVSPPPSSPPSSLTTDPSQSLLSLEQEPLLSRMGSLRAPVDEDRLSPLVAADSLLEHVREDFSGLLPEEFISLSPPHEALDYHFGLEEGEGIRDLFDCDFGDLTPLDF
Chain of Aryl hydrocarbon receptor (Homo sapiens) (P35869 whole entry, looked up): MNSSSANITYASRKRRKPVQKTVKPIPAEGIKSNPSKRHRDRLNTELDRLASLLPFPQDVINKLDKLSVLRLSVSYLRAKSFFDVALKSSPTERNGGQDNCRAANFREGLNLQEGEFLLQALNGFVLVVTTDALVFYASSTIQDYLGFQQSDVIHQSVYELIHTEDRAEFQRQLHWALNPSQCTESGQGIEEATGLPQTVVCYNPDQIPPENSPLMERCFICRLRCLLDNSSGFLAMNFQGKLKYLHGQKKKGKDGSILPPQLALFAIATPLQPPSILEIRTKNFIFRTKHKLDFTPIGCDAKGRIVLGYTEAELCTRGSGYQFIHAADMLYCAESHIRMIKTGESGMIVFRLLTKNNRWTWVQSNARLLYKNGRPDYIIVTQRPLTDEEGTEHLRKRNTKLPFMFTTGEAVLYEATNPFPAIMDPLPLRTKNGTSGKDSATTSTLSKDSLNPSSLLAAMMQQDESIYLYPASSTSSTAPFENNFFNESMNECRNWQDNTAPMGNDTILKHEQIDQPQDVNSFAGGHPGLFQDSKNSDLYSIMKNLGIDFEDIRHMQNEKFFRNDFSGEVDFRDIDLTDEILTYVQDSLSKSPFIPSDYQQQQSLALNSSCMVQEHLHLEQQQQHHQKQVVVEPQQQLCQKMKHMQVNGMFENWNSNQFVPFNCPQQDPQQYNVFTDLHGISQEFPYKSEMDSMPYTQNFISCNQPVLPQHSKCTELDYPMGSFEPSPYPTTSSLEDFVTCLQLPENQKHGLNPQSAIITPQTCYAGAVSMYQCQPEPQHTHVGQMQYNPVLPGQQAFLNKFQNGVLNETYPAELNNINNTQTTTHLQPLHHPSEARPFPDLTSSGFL
Chain of Bile acid receptor (Homo sapiens) (Q96RI1 whole entry, looked up): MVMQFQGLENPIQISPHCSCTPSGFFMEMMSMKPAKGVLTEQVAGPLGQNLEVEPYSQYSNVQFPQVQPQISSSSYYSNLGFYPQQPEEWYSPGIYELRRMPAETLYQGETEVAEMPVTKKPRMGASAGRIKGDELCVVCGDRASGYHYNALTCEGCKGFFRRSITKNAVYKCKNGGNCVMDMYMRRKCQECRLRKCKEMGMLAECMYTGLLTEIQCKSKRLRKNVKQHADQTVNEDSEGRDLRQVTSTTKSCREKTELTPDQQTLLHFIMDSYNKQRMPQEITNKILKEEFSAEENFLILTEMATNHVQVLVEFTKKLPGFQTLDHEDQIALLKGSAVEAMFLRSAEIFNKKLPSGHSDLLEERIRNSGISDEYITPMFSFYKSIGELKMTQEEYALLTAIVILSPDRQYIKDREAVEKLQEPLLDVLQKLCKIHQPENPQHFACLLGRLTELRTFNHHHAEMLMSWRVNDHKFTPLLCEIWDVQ
Chain of Retinoic acid receptor alpha (Homo sapiens) (P10276 whole entry, looked up): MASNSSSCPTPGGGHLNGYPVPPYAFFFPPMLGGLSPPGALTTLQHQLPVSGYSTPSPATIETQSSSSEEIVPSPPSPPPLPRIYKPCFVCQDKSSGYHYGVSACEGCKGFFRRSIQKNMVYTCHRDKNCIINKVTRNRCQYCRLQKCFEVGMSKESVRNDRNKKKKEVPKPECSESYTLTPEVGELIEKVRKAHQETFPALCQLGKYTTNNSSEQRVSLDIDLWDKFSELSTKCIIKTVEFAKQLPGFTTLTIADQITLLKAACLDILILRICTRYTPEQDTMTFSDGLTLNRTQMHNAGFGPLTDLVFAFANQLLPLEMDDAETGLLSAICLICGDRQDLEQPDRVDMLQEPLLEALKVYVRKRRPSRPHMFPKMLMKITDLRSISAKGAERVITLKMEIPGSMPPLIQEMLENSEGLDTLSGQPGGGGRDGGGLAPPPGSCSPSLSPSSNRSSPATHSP

Turning to `Cc1cc(Cl)ccc1OC(C)C(=O)O` (stereo not drawn), the call in test [1], in test [2], in [3], in [4], in [5] and in test [6] was inactive. The result in test [7], in test [8], in test [9], in test [10], in test [11] and in test [12] was inactive. The call in test [13], in [14], in test [15], in [16] and in test [17] was inactive.

`O=c1nc(O)n(Cl)c(=O)n1Cl`: the molecule was classed as inactive in test [1], in test [18], in [2], in test [3], in [4] and in [6]. The result in test [7], in test [8], in test [9], in [10], in [12] and in [14] was inactive. Moreover, the call in test [15], in test [16], in test [19] and in [17] was inactive.

Consider `O=S(=O)(F)C(F)(F)C(F)(F)C(F)(F)C(F)(F)F`, for which the call in [1], in test [18], in test [2], in test [3], in test [4] and in [6] was inactive. The result in test [7], in test [8], in [9], in test [10], in test [12] and in test [14] was inactive. Moreover, the call in [15], in test [16], in test [20], in test [19] and in [17] was inactive.

As for `O=[N+]([O-])c1cccc2ccccc12`, the result in test [1], in [2], in [3], in test [4], in [6] and in test [7] was inactive. In addition, the outcome in test [9], in test [10], in [12], in test [13], in test [14] and in test [15] was inactive. For the same molecule, the outcome in test [16] and in test [17] was inactive. The half-maximal activity concentration (AC50) (commonly the midpoint of the concentration-response curve, whichever way the signal moves) in [18] is 51.4 µM (active).

Consider `Brc1ccc(Br)cc1`, for which the call in test [1], in [18], in test [2], in test [3], in test [4] and in [6] was inactive. Besides, the result in test [7], in test [8], in test [9], in test [10], in test [12] and in [13] was inactive. Moreover, the result in [14], in test [15], in [16], in test [20], in [19] and in test [17] was inactive.

Source of the values: PubChem BioAssay (EPA / NIEHS).
